HCV inhibitor: qHTS Assay for Inhibitors of Hepatitis C Virus (HCV); Huh7.5.1 HCVcc-Cre infection, luciferase reporter, 44 h; Potency, µM (top dose mostly 41.8 µM), inactives show at the highest dose activity change, negative = inhibition, actives largely listed as inhibitors; actives 3.4% (n = 340,000); active = well fitted inhibition curve with a large enough effect; inconclusive = small, poorly fitted or top-dose-only effect, or another doubt; inactive = no such curve, though single readings can be large or run the other way; also: potency is read from the fitted curve at half-maximal effect
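A cell-based infection assay in which seeded cells (1,000 per well) receive test compound after 4 h, are inoculated with HCVcc-Cre at approximately 0.5 moi, and are incubated 44 h before luminescence detection.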
VACV Venus inh: qHTS for Stage-Specific Inhibitors of Vaccinia Orthopoxvirus: Venus Reporter Primary qHTS; actives 0.46% (n = 330,000); Vaccinia virus Venus reporter expression, fluorescence; AID 720580, 2013; Potency, µM (titrated, usually from 36.5 µM), without a hit: top-dose activity change, negative = inhibition, usual class: inhibitors; calls by dose curve; tested in A549 cells; also: potency is read from the fitted curve at half-maximal effect; nearly all actives have a fitted effect of over 30% in size
FMDV inh: High Throughput Screening for Foot and Mouth Disease Virus Antivirals; FMDV antiviral cell-based qHTS; Potency, µM (series often up to 57.9 µM), inactives show at the highest dose activity change, negative = inhibition, actives largely listed as inhibitors; actives 1.2% (n = 410,000); AID 1159524, 2015; calls by dose curve; tested in HEK293T cells; also: read-out not given here; potency is read from the fitted curve at half-maximal effect; nearly all actives have a fitted effect of over 45% in size
VACV mCherry inh: qHTS for Stage-Specific Inhibitors of Vaccinia Orthopoxvirus: mCherry Reporter Primary qHTS. Vaccinia virus mCherry reporter infection, fluorescence. Potency, µM (top dose mostly 36.5 µM), for inactives: top-dose activity change, negative = inhibition, actives largely listed as inhibitors. actives 0.63% (n = 310,000); calls by dose curve; tested in A549 cells; also: potency is read from the fitted curve at half-maximal effect; nearly all actives have a fitted effect of over 35% in size
HCMV antiviral: qHTS Assay for inhibitors of the human cytomegalovirus (HCMV). actives 4.5% (n = 410,000). HFF cells, HCMV-luciferase reporter, 72 h; stronger effect = lower value. activity change, negative = inhibition, % at 57.5 µM; in the data active = activity change below about -60%; inconclusive = no clear call, values can overlap the other calls; inactive = above about -39%
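Screen run at 2 compound doses on HFFs infected with reporter HCMV, MOI 1 PFU/cell. Luciferase activity from cell lysates at 72 h post infection gave inhibition relative to buffer-only and Salinomycin wells.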
An asterisk follows results filed as active; i = inactive; ? = inconclusive; · = not tested or not shown; [ ] = dose if it differs, or a comment. This is a sample that favours compounds with a hit; in the whole collection about 7.3% have one here. % is scaled to controls: 0 for no effect and ±100 for the full control effect.

SMILES	HCV inhibitor	VACV Venus inh	FMDV inh	VACV mCherry inh	HCMV antiviral
CC(=O)C(C(=O)Nc1c(C)cccc1C)N(C(=O)Cc1ccc([N+](=O)[O-])cc1)c1ccccc1 (stereo unspecified)	·	·	·	·	3
CCC1CN(C(=O)N2CCC(C(=O)NCCc3ccc(OC)cc3OC)CC2)c2ccccc2O1 (stereo unspecified)	13µM*	·	?	·	-21
OCCN1CCN(Cc2cc(Cl)c3cccnc3c2O)CC1	?	·	-10%	·	-33
COCCOC(=O)N1CCCCC1c1cc(C(=O)Nc2cccc3c2CCCC3)no1 (stereo unspecified)	·	0%	?	-13%	-12
Cc1cccc2c1-c1sc(C(=O)NCCCN3CCN(c4ccccc4F)CC3)cc1CO2	·	-23%	?	-14%	-108*
O=C(Nc1nc(-c2ccc([N+](=O)[O-])cc2)cs1)C1=COCCO1	·	-8%	-17%	-1%	-31
CCC(=O)NCc1nc(-c2cccc(NC(=O)c3ccc(C)s3)c2)oc1C	·	-19%	13%	-16%	·
CC(C)(C)c1ccc(-c2csc(NNC3=NCCCCC3)n2)cc1	25µM*	·	29%	·	-5
O=c1[nH]cn[nH]1	0.56µM*	-6%	-15%	-1%	-7
CCc1ccc(NS(=O)(=O)c2c(C)nc3sc(CC)nn3c2=O)cc1	-26%	-12%	?	?	13
C(/C=C/c1ccccc1)=N/N1CCN(c2ccccc2)CC1	15%	·	51%	·	-101*
c1csc(-c2csc3ncnc(NCCCN4CCOCC4)c23)c1	?	·	?	·	-67*
Cc1nc(-c2cccc(NC(=O)c3cccc(S(=O)(=O)N4CCCC4)c3)c2)cs1	10µM*	·	?	·	?
CN(Cc1ccccc1)C(=O)c1cccc(NC(=O)Cc2ccc(NC(=O)C3CCN(S(=O)(=O)c4cccc([N+](=O)[O-])c4)CC3)cc2)c1	8.9µM*	-16%	-19%	i	1
COc1cc(/C=C\c2ccc(OC)cc2OC)cc(OC)c1	·	·	17%	·	·
CCc1c(C2(O)CCCCC2)[nH]c2ccc(C(F)(F)F)cc12	?	?	40µM*	-28%	-26
COc1cccc(NC(CNS(=O)(=O)c2ccc(Cl)cc2)c2ccccc2)c1 (stereo unspecified)	·	?	-20%	?	-100*
CCOc1ccc(NCc2cccn2-c2nnc(N3CCC(C(=O)NCCOC)CC3)s2)cc1	·	-6%	-22%	-6%	-35
CC(=O)N1CCc2cc(S(=O)(=O)NC(Cc3ccccc3)C(=O)Nc3cccc(C)c3)ccc21 (stereo unspecified)	·	-10%	9%	-7%	-33
COC(=O)CSC1=C(C#N)C(c2ccc3c(c2)OCO3)C2=C(CCCC2=O)N1 (stereo unspecified)	-10%	-19%	-27%	·	·
CCc1ccc(C(=O)Nc2ccc(OC)c(S(=O)(=O)N3CCCCC3)c2)cc1	4.5µM*	·	?	·	-97*
O=C1c2oc3ccccc3c(=O)c2C(c2ccc(O)cc2)N1Cc1ccc2c(c1)OCO2 (stereo unspecified)	·	-8%	20%	-15%	60
COc1ccc(OC)c(C2Nc3c(Cl)ccc(C(=O)O)c3C3C=CCC32)c1 (stereo unspecified)	11%	0%	-12%	-10%	-21
CCOC(=O)Cn1cc(/C=C/[N+](=O)[O-])c2ccccc21	?	·	28µM*	·	-74*
CCc1ccc(CNC(=O)c2cc3c(=O)n(Cc4cccs4)ccc3nc2C)cc1	·	-14%	-11%	-12%	-16
SMILES	HCV inhibitor	VACV Venus inh	FMDV inh	VACV mCherry inh	HCMV antiviral
COC(=O)[C@@H]1CCCN1Cc1ccc2c(c1)CN(Cc1cc(OC)c3c(c1)OCO3)CCO2	·	-8%	-9%	-9%	·
CC(=O)NCCCN(Cc1ccc(Cl)c(Cl)c1)c1ccc(Br)cn1	·	-25%	·	-29%	·
O=C1/C(=C/c2ccc(Cl)cc2)SC(=S)N1CCC(=O)N1CCCCC1CCO (stereo unspecified)	?	·	-19%	·	-86*
CC(C)(C)c1ccc(OCCCCCCN2CCNCC2)cc1	7.9µM*	-5%[7.34 µM]	-13%	-16%[7.34 µM]	?
COc1ccc2cc3c(N)nn(C(=O)c4ccc(OC)c(OC)c4)c3nc2c1	·	-9%	-13%	0%	-38
COc1ccccc1Nc1nc(Cl)nc(Nc2ccccc2OC)n1	13µM*	-3%	?	6%	51
CCC(C)[C@H](NC(=O)c1cc2cc(Cl)ccc2n1C)C(=O)N1CCC(C(=O)O)CC1 (stereo partly specified)	2%	-10%	-6%	i	-68*
CCc1nc2ccc(C(=O)NCC3CCCCC3)cn2c1N(C)Cc1nccs1	·	-11%	-24%	6%	-35
CSc1nc(N2CCOCC2)c2c3c(sc2n1)CCC3	11µM*	-17%	-15%	·	5
CCC1CCCCN1CCCNC(=O)c1ccc2c(=O)n(Cc3ccc(OC)cc3)c(=O)[nH]c2c1 (stereo unspecified)	14µM*	·	-26%	·	10
Cc1ccc(C(=O)OCC(=O)NCCN2C(=O)CSC2=O)cc1[N+](=O)[O-]	4%	·	-11%	·	-3
CCOc1cc(NCc2ccccc2)c2ncn(C(C)C)c2c1	2.5µM*	?	0%	?	11
COC(=O)CC(=O)CSc1nc2cc(C(=O)NC(C)C)ccc2c(=O)n1CCc1ccccc1	·	-4%	-22%	5%	-28
Cn1nc(CC(=O)NC2CCCCCC2)c2ccccc2c1=O	3.2µM*	-22%	?	i	-72*
CCCCCn1c(N2CCN(Cc3ccccc3)CC2)nc2c1c(=O)[nH]c(=O)n2C	10µM*	·	-1%	·	-33
O=C(c1ccccc1)N1CCCOC1c1ccccc1 (stereo unspecified)	1%	1%	1%	2%	-3
O=C1/C(=C/c2ccc(N3CCOCC3)o2)SC(=Nc2ccccc2)N1CCc1c[nH]c2ccccc12	3.2µM*	20%	-16%	?	·
COc1cc(/C=C/c2ccccc2)cc(OC)c1	?	1%	0%	-5%	46
CC(=O)Nc1ccc(S(=O)(=O)N(Cc2ccccc2)Cc2ccccc2)cc1	·	-8%	11%	-7%	-61*
CC1Cc2cc(S(=O)(=O)N(C)c3ccc(Br)cc3)ccc2N1C(=O)C1CC1 (stereo unspecified)	·	1%	?	-8%	?
COc1ccc(-c2csc(NC(=O)CN3C(=O)C4CCCCC4C3=O)n2)c(OC)c1 (stereo unspecified)	11µM*	-30%	?	?	-10
COc1cccc(CN(C(=O)c2oc3cc(C)ccc3c2C)C2CCS(=O)(=O)C2)c1 (stereo unspecified)	·	-1%[7.34 µM]	-16%	-16%[7.34 µM]	12
CN(C)CC(=O)Nc1nc(-c2ccccc2)cs1	-7%	-11%	28%	-5%	113

Bioassay records: PubChem BioAssay, National Center for Advancing Translational Sciences (NCATS)
